# Source: PubChem BioAssay AID540364 (The Scripps Research Institute Molecular Screening Center, 2011)
# Out of some 360,000 compounds screened, about 2,000 (0.56%) were called active. This excerpt belongs to a sample that is enriched for actives. Unmarked numbers belong to inactive results.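 Rule for the calls: active = activation above the average of all compounds screened plus 3 SD, cutoff fixed separately per campaign (cut at about 7.5% in these data); inactive = the rest.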
# Assay: FXN promoter activators, primary screen, cell-based, luciferase luminescence, HEK293 lucGAA850 (AID 540364);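 note: 0% = DMSO wells and 100% = 10 µM SAHA wells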
# Settings: HEK293 lucGAA850 FXN promoter luciferase reporter, 24 h; at 6 µM; hits give high values; percent of 10 µM SAHA response
row,SMILES,activation
1,CCOC(=O)c1cc2cc(C)ccc2[nH]1,7.85% (active)
2,N#Cc1c(N)nc2c3c(sc(=N)c2c1N)NC(=O)CC3c1ccccc1Cl (configuration not stated),9.37% (active)
3,CCCOP(=O)(c1ccc(N(C)C)cc1)C(O)c1cc(OC)c(OC)c(OC)c1 (configuration not stated),0.98%
4,Cc1nc(-c2ccc(F)cc2)c(CC(=O)Nc2cccc(S(=O)(=O)N3CCOCC3)c2)s1,-0.93%
5,NC(=O)c1ccsc1NC(=O)COC(=O)COc1ccc(C=O)cc1,1.47%
6,Cc1cc(C(=O)O)c(S(C)(=O)=O)s1,-0.08%
7,O=C(NCCc1ccc(F)cc1)c1ccc2nccnc2c1,3.24%
8,CCn1c(CC(=O)Nc2ccccc2C)nnc1SCC(=O)NC1=NCCS1,-0.89%
9,CC(C)c1ccc(NS(=O)(=O)c2cn(C)c(=O)n(C)c2=O)cc1,14.8% (active)
10,COc1ccccc1N1CCN(C(=O)C(=O)N/N=C/c2ccccc2F)CC1,-1.01%
11,CC[C@]1(C(=O)OC)[C@H]2C(=O)N(Cc3ccccc3)C(=O)[C@H]2[C@H]2CN=C(SCc3ccc(Cl)cc3)N21,17.8% (active)
12,O=C(CC1NCCc2ccccc21)Nc1cccc(Cl)c1 (configuration not stated),7.89% (active)
13,O=C1CC(c2c(F)cccc2Cl)C(n2cncn2)C(O)=C1C1NCCc2ccccc21 (configuration not stated),-1.97%
14,O=C(/C=C/c1cc2c(cc1Br)OCO2)NCc1ccc(Cl)cc1,1.84%
15,CCCCNC(=O)N(O)C1N(/N=C/c2ccccc2O)C(=S)SC1(C)C (configuration not stated),14.4% (active)
16,COC(=O)c1ccc(CSc2nc3ccccc3c(=O)n2-c2cccc(OC)c2)o1,10.1% (active)
17,COC(=O)CNC(=O)c1ccccc1[N+](=O)[O-],1.03%
18,O=C(Nc1ccc(F)cc1)c1cc2c(s1)CCCC2,2.99%
19,O=[N+]([O-])c1ccccc1OCCCCN1CCCCC1,1.12%
20,CC12C(=O)N(c3ccccc3)C(=O)C1C(c1ccccc1)N1CCCN12 (configuration not stated),-0.94%
21,CCOc1ccccc1NS(=O)(=O)c1cc2c3c(c1)C(C)C(=O)N3CCC2 (configuration not stated),3.36%
22,Cc1cc(=O)oc(C)c1C(=O)NCc1ccc(F)cc1,14% (active)

row,SMILES,activation
1,O=C(CNCCC1=CCCCC1)Nc1ccccc1N1CCCCCC1,-0.31%
2,CCc1ccc2nc3sc(C(=O)Nc4nnc(CC)s4)c(N)c3cc2c1,3.44%
3,COc1ccc(C#Cc2c(-c3ccc(OC)cc3)oc3ccc(-c4ccc5c(c4)OCO5)cc23)cc1,0.99%
4,COC(=O)CSc1snnc1-c1ccc(Cl)c(Cl)c1,2.88%
5,CNc1nc(Nc2ccc(C)c(Cl)c2)nc(N)c1[N+](=O)[O-],17.5% (active)
6,CN1C(=O)/C(=N/OC(=O)c2ccccc2Br)c2ccccc21,2.92%
7,Cc1cc(C)n2nc(C(=O)NC(C)(C)C)nc2n1,-0.66%
8,CCCCOC(=O)CNc1nnc(SCC(=O)OCC)[nH]c1=O,4.67%
9,Cc1cccc(C(=O)Nc2ccccc2C(=O)NCc2cccnc2)c1,0.13%
10,COc1ccc(Nc2oc(-c3ccccc3Cl)nc2C#N)cc1,-4.29%
11,Cn1c(=O)cc(OCCCC(=O)N2CCN(c3ccccn3)CC2)c2ccccc21,-3.01%
12,O=C(COC(=O)COc1cccc(F)c1)NCC1CCCCC1,2.16%
13,Cc1ccc(S(=O)(=O)N(C)C)cc1NC(=O)C(C)OC(=O)c1ccc2ccccc2n1 (configuration not stated),0.74%
14,CCc1nnc(NC(=O)CSc2nnc(COc3ccc(C#N)cc3)n2-c2ccccc2)s1,0.66%
15,O=c1c2c(-c3ccccc3)ccnc2[nH]n1-c1ccccc1,2.17%
16,O=C(NC1CCCCCCC1)c1cccs1,1.55%
17,CN1C(=O)/C(=C\c2cc(Br)cs2)c2ccccc21,9.69% (active)
18,CCc1ccc(N(CC(=O)NCc2cccnc2)S(=O)(=O)c2ccccc2)cc1,-0.07%
19,CCCC1NC(=O)NC(C)=C1C(=O)OCC (configuration not stated),0.3%
20,O=C1N=C(N2CCc3ccccc3C2)S/C1=C\c1ccc(O)cc1,-0.01%
21,Cc1cc(C(=O)N2CCN(c3ccccn3)CC2)c(C)o1,1.36%
22,CC1CN(Cc2ccco2)C(=S)N(c2ccccc2)C1=O (configuration not stated),2.7%

row,SMILES,activation
1,CSCCC(NC(N)=O)C(=O)N(C)CC(=O)Nc1ccc(C)cc1 (configuration not stated),0.85%
2,COC(=O)CN(C(=S)Nc1ccc(Cl)cc1)C1CC(=O)N(c2ccc(OC)cc2)C1=O (configuration not stated),1.91%
3,CCOC(=O)c1[nH]c2ccc(C)cc2c1N=C(C)N(C)C,2.12%
4,CC[C@@]12C(=O)N(c3ccccc3)C(=O)N1[C@H](c1ccc(Br)cc1)[C@@H]1C(=O)N(C(C)(C)C)C(=O)[C@@H]12,15% (active)
5,COc1ccc(/C=C/C(=O)Nc2ccc(C34CC5CC(CC(O)(C5)C3)C4)cc2)cc1OC,7.97% (active)
6,CN(C)[C@@H]1C(=O)C(C(N)=O)=C(O)[C@@]2(O)C(=O)C3=C(O)c4c(O)ccc(Cl)c4[C@@H](O)[C@H]3C[C@@H]12,13.6% (active)
7,O=C(N/N=C/C=C/c1ccco1)c1cccs1,11.9% (active)
8,Cc1nc(SCc2ccc(F)cc2)c([N+](=O)[O-])[nH]1,0.83%
9,COc1ccc(NC(=O)CSCc2ccc([N+](=O)[O-])cc2)cc1OC,0.83%
10,Cc1ccc(-c2cc(C(=O)N/N=C/C=C/c3ccccc3)n[nH]2)o1,1.11%
11,O=C(Nc1nccs1)C1CCCN1S(=O)(=O)c1cccc2cccnc12 (configuration not stated),-0.14%
12,CC(C)c1ccc(NC2CCCN(C(=O)c3ccncc3)C2)cc1 (configuration not stated),3.59%
13,O=C(COc1ccc(Cl)cc1Cl)NCCCNC(=O)c1cnccn1,7.84% (active)
14,C[C@H]([C@@H](O)[C@@H](O)[C@@H](C)C(C)(C)C)[C@H]1CC[C@H]2C3CC[C@H]4C[C@H](OS(=O)(=O)O)[C@@H](OS(=O)(=O)O)C[C@]4(C)[C@H]3CC[C@]12C (some centres not stated),-1.51%
15,COCc1cc(C)nc(Nc2cc(C)ccc2C)c1C#N,-0.89%
16,COc1ccccc1-c1c(C#N)c(N)nc2c1CCC2,1.52%
17,O=C(NCCCNC(=O)c1ccccc1Cl)c1cnccn1,1.82%
18,Cc1nc(-c2ccc(F)cc2)c(CC(=O)N2CCN(S(=O)(=O)c3ccc(F)cc3)CC2)s1,1.58%
19,COc1cccc(-n2cc3c(c2-c2ccccc2)c(=O)n(C)c(=O)n3C)c1,1.09%
20,COc1ccc(CCNCC(O)Cn2ccc3ccccc32)cc1OC (configuration not stated),0.29%
21,CS(=O)(=O)c1ccc2nnn(OCC(=O)Nc3cccc(C#N)c3)c2c1,-0.17%
22,C#CC(C)(C)NC(=O)CSc1nc2c(c(=O)n(C)c(=O)n2C)n1CCCC,0.86%

row,SMILES,activation
1,COc1cccc(-n2c(SCC(=O)NC3CCS(=O)(=O)C3)nc3ccccc3c2=O)c1 (configuration not stated),-0.8%
2,CC1(Cc2cccc(C#N)c2)C(=O)Nc2ccc(-c3cccc(C(F)(F)F)c3)cc21 (configuration not stated),11.2% (active)
3,O=C(NCc1ccco1)c1ccc(Cn2c(=O)c3sccc3n(Cc3ccc(F)cc3)c2=O)cc1,15.4% (active)
4,CCOC(=O)C1CCN(C(=O)Cn2nc(C)c3c(C)n(-c4ccccc4)nc3c2=O)CC1,-0.2%
5,Cc1c(Br)c([N+](=O)[O-])nn1C(C)C(=O)Nc1nccs1 (configuration not stated),1.64%
6,COCc1cc(=O)oc2cc(NS(=O)(=O)c3ccc(C)cc3)ccc12,0.66%
7,CCCCCOc1ccc(CSC2=NCCN2)cc1[N+](=O)[O-],8.36% (active)
8,O=C(COc1ccc(Cl)cc1)NCCS(=O)(=O)N1CCN(c2ccc(F)cc2)CC1,-2.02%
9,CCCNC(=O)c1cc(C2CCCCN2S(=O)(=O)c2ccc(C#N)cc2)on1 (configuration not stated),1.65%
10,CC(C)(C)c1ccc(C(=O)NCc2ccco2)cc1,8.75% (active)
11,CCC1(CC)C(=O)C2=C3C1[C@H](C(=O)OC)C=C(C(=O)OC)C[C@H]3[C@H]1C(=O)N(Cc3ccccc3)C(=O)[C@H]1[C@H]2C (some centres not stated),-4.42%
12,COc1cc(C#Cc2ccc3cc(CCCO)oc(=O)c3c2)cc(OC)c1,7.61% (active)
13,CCC1C(=O)c2ccccc2N(C)C1=O (configuration not stated),0.11%
14,COc1ccc(Cl)cc1NC(=O)CN(C)C(=O)c1cc2ccccc2cc1OC,0.89%
15,Cc1cccc(C(=O)NC2CCN(CC(=O)Nc3cccc(Cl)c3)CC2)c1,-1.24%
16,CCOC(=O)C1(C)CCCN(C(=O)c2cccc(Cl)c2)C1 (configuration not stated),-0.57%
17,CCc1ccc(N(C(=O)c2csnn2)C(C(=O)NC2CCCCC2)c2cccnc2)cc1 (configuration not stated),-1.27%
18,CCN(C[C@H]1N[C@@](Cc2ccccc2)(C(=O)OC)[C@H]2C(=O)N(Cc3ccccc3)C(=O)[C@@H]12)C(=O)c1ccc(C)cc1,-1.78%
19,COc1ccc(CNC(=O)c2ccc(-c3cccnc3)c3ccoc23)cc1OC,1.42%
20,O=C(CCN1C(=O)c2ccncc2C1=O)Nc1ccc2c(c1)OCCO2,-1.17%
21,COc1ccccc1-c1cc(C(=O)N2CCCCC2)no1,3.83%
